Structures can show the parent of a compound that is named as a salt.
Key:
Conditions in all cases: treatment time: 24 h
A549-ACTB-RAB5A [1] = assay: lowest phenotypically active concentration; higher = less potent
Procedure, shortened: (§1)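 The reporter lines, fifteen in total and built by gene editing in A549, HepG2 and WPMY1 cells, used BFP for segmentation alongside GFP and RFP/FusionRed markers. Each was treated at 0.3, 1, 3 or 9 µM for 24 h in four wells and then imaged live, with live-cell features normalised to solvent control wells. Deviation meant ≥3 of 4 wells beyond the 95th percentile of control Euclidean distances; reproducibility meant a median replicate Pearson correlation above the 95th percentile of non-replicates. Only conditions meeting both were scored as phenotypically active.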

A549-GM130-SQSTM1 [2] = assay: as above
Procedure, shortened: as §1

A549-TUBA1B-RELA [3] = assay: as above
Procedure, shortened: as §1

HepG2-ACTB-RAB5A [4] = assay: as above
Procedure, shortened: as §1

WPMY1-GM130-SQSTM1 [5] = assay: as above
Procedure, shortened: as §1

A549-ACTB-RAB5A [6] = assay: phenotypically active (imaging signature differs from DMSO and reproducible) at any of 0.3-9 uM (binary (1 = active, 0 = inactive)); higher = active
Procedure, shortened: as §1

A549-CANX-COX4 = assay: as above
Procedure, shortened: as §1

A549-GM130-SQSTM1 [7] = assay: as above
Procedure, shortened: as §1

A549-TP53BP1-CLTA = assay: as above
Procedure, shortened: as §1

A549-TUBA1B-RELA [8] = assay: as above
Procedure, shortened: as §1

HepG2-ACTB-RAB5A [9] = assay: as above
Procedure, shortened: as §1

HepG2-CANX-COX4 = assay: as above
Procedure, shortened: as §1

HepG2-GM130-SQSTM1 = assay: as above
Procedure, shortened: as §1

HepG2-TP53BP1-CLTA = assay: as above
Procedure, shortened: as §1

HepG2-TUBA1B-RELA = assay: as above
Procedure, shortened: as §1

WPMY1-ACTB-RAB5A = assay: as above
Procedure, shortened: as §1

WPMY1-CANX-COX4 = assay: as above
Procedure, shortened: as §1

WPMY1-GM130-SQSTM1 [10] = assay: as above
Procedure, shortened: as §1

WPMY1-TP53BP1-CLTA = assay: as above
Procedure, shortened: as §1

WPMY1-TUBA1B-RELA = assay: as above
Procedure, shortened: as §1

Compound	lowest phenotypically active concentration (A549-ACTB-RAB5A [1])	lowest phenotypically active concentration (A549-GM130-SQSTM1 [2])	lowest phenotypically active concentration (A549-TUBA1B-RELA [3])	lowest phenotypically active concentration (HepG2-ACTB-RAB5A [4])	lowest phenotypically active concentration (WPMY1-GM130-SQSTM1 [5])	phenotypically active (A549-ACTB-RAB5A [6])	phenotypically active (A549-CANX-COX4)	phenotypically active (A549-GM130-SQSTM1 [7])	phenotypically active (A549-TP53BP1-CLTA)	phenotypically active (A549-TUBA1B-RELA [8])	phenotypically active (HepG2-ACTB-RAB5A [9])	phenotypically active (HepG2-CANX-COX4)	phenotypically active (HepG2-GM130-SQSTM1)	phenotypically active (HepG2-TP53BP1-CLTA)	phenotypically active (HepG2-TUBA1B-RELA)	phenotypically active (WPMY1-ACTB-RAB5A)	phenotypically active (WPMY1-CANX-COX4)	phenotypically active (WPMY1-GM130-SQSTM1 [10])	phenotypically active (WPMY1-TP53BP1-CLTA)	phenotypically active (WPMY1-TUBA1B-RELA)
CN1[C@@H]2CC[C@H]1C[C@@H](OC(c1ccccc1)c1ccccc1)C2 [benztropine]	9 µM	9 µM	9 µM	9 µM	9 µM	1 (active)	0 (inactive)	1 (active)	1 (active)	1 (active)	1 (active)	1 (active)	0 (inactive)	1 (active)	1 (active)	0 (inactive)	1 (active)	1 (active)	0 (inactive)	1 (active)
CC(C)COCC(CN(Cc1ccccc1)c1ccccc1)N1CCCC1 (stereo not given) [bepridil]	9 µM	9 µM	9 µM	9 µM	9 µM	1 (active)	0 (inactive)	1 (active)	1 (active)	1 (active)	1 (active)	1 (active)	1 (active)	1 (active)	1 (active)	0 (inactive)	1 (active)	1 (active)	1 (active)	0 (inactive)
COc1ccc(CCNCc2ccc(OCc3ccc(Cl)nc3)c(OC)c2)cc1OC [SBE 13 hydrochloride]	3 µM	9 µM	3 µM	9 µM	9 µM	1 (active)	0 (inactive)	1 (active)	1 (active)	1 (active)	1 (active)	0 (inactive)	0 (inactive)	1 (active)	1 (active)	1 (active)	1 (active)	1 (active)	1 (active)	1 (active)
COc1cc2ncnc(Nc3ccc(Cl)cc3F)c2cc1OC	9 µM	3 µM	3 µM	–	–	1 (active)	0 (inactive)	1 (active)	1 (active)	1 (active)	0 (inactive)	0 (inactive)	0 (inactive)	0 (inactive)	0 (inactive)	0 (inactive)	0 (inactive)	0 (inactive)	0 (inactive)	0 (inactive)
O=S(=O)(c1cccc2cnccc12)N1CCCNCC1 [fasudil]	3 µM	9 µM	3 µM	9 µM	9 µM	1 (active)	0 (inactive)	1 (active)	1 (active)	1 (active)	1 (active)	1 (active)	1 (active)	1 (active)	1 (active)	1 (active)	1 (active)	1 (active)	0 (inactive)	1 (active)
CC(C)(C)c1ccc2cc(C#N)c(C#N)cc2c1	3 µM	3 µM	–	–	–	1 (active)	0 (inactive)	1 (active)	0 (inactive)	0 (inactive)	0 (inactive)	0 (inactive)	0 (inactive)	0 (inactive)	0 (inactive)	0 (inactive)	0 (inactive)	0 (inactive)	0 (inactive)	0 (inactive)
O=C([C@H](Cc1cccc(C(F)(F)F)c1)NS(=O)(=O)c1cc(F)c2c(c1)CCNC2)N1CCCC1 [(S)-PFI 2 hydrochloride]	9 µM	9 µM	–	–	–	1 (active)	0 (inactive)	1 (active)	0 (inactive)	0 (inactive)	0 (inactive)	0 (inactive)	0 (inactive)	0 (inactive)	0 (inactive)	0 (inactive)	0 (inactive)	0 (inactive)	0 (inactive)	0 (inactive)
C[C@H]1Oc2cc(cnc2N)-c2c(nn(C)c2C#N)CN(C)C(=O)c2ccc(F)cc21	3 µM	1 µM	1 µM	3 µM	–	1 (active)	0 (inactive)	1 (active)	1 (active)	1 (active)	1 (active)	1 (active)	1 (active)	1 (active)	1 (active)	0 (inactive)	0 (inactive)	0 (inactive)	1 (active)	0 (inactive)
O=C(O)C[C@H](O)C[C@H](O)/C=C/c1c(C2CC2)nc2ccccc2c1-c1ccc(F)cc1 [Pitavastatin calcium]	1 µM	9 µM	–	1 µM	≤ 0.3 µM	1 (active)	0 (inactive)	1 (active)	1 (active)	0 (inactive)	1 (active)	1 (active)	1 (active)	1 (active)	1 (active)	1 (active)	1 (active)	1 (active)	1 (active)	1 (active)
CSc1ccc2c(c1)N(CCC1CCCCN1C)c1ccccc1S2 (stereo not given) [thioridazine]	3 µM	3 µM	3 µM	9 µM	9 µM	1 (active)	0 (inactive)	1 (active)	1 (active)	1 (active)	1 (active)	1 (active)	1 (active)	1 (active)	1 (active)	1 (active)	1 (active)	1 (active)	1 (active)	1 (active)
Clc1ccccc1C(c1ccccc1)(c1ccccc1)n1ccnc1 [Clotrimazole]	9 µM	9 µM	–	9 µM	9 µM	1 (active)	0 (inactive)	1 (active)	1 (active)	0 (inactive)	1 (active)	1 (active)	0 (inactive)	0 (inactive)	0 (inactive)	0 (inactive)	1 (active)	1 (active)	0 (inactive)	0 (inactive)
C[C@]1(O)C[C@@H](c2nc(-c3ccc4ccc(-c5ccccc5)nc4c3)c3c(N)nccn32)C1 [linsitinib]	1 µM	≤ 0.3 µM	3 µM	9 µM	9 µM	1 (active)	0 (inactive)	1 (active)	1 (active)	1 (active)	1 (active)	1 (active)	1 (active)	1 (active)	1 (active)	1 (active)	1 (active)	1 (active)	1 (active)	0 (inactive)
CC(C)OC(=O)c1cc2c(OCC(O)CNC(C)(C)C)cccc2[nH]1 (stereo not given)	3 µM	9 µM	3 µM	9 µM	9 µM	1 (active)	0 (inactive)	1 (active)	1 (active)	1 (active)	1 (active)	0 (inactive)	0 (inactive)	1 (active)	1 (active)	1 (active)	1 (active)	1 (active)	1 (active)	1 (active)
COc1ccc(CNC(=O)Nc2ncc([N+](=O)[O-])s2)cc1	9 µM	9 µM	9 µM	–	9 µM	1 (active)	0 (inactive)	1 (active)	1 (active)	1 (active)	0 (inactive)	0 (inactive)	0 (inactive)	0 (inactive)	0 (inactive)	0 (inactive)	1 (active)	1 (active)	1 (active)	0 (inactive)
Cc1noc(C)c1Cn1cc(C#N)c2cc(Oc3ccc(NC(=O)[C@@H]4CCCN4)cc3)ccc21	9 µM	9 µM	9 µM	–	9 µM	1 (active)	0 (inactive)	1 (active)	1 (active)	1 (active)	0 (inactive)	0 (inactive)	1 (active)	1 (active)	1 (active)	1 (active)	1 (active)	1 (active)	1 (active)	1 (active)
COc1ccccc1OCCNCC(O)COc1cccc2[nH]c3ccccc3c12 (stereo not given) [Carvedilol]	9 µM	9 µM	9 µM	9 µM	3 µM	1 (active)	0 (inactive)	1 (active)	1 (active)	1 (active)	1 (active)	1 (active)	1 (active)	1 (active)	1 (active)	1 (active)	1 (active)	1 (active)	1 (active)	1 (active)
CCCCOc1cc(C(=O)NCCN(CC)CC)c2ccccc2n1 [cinchocaine]	3 µM	9 µM	9 µM	–	–	1 (active)	0 (inactive)	1 (active)	1 (active)	1 (active)	0 (inactive)	0 (inactive)	0 (inactive)	1 (active)	0 (inactive)	1 (active)	0 (inactive)	0 (inactive)	0 (inactive)	0 (inactive)
Cn1cc(C2=C(c3ccc(Cl)cc3Cl)C(=O)NC2=O)c2ccccc21	1 µM	≤ 0.3 µM	1 µM	–	≤ 0.3 µM	1 (active)	0 (inactive)	1 (active)	1 (active)	1 (active)	0 (inactive)	0 (inactive)	1 (active)	1 (active)	0 (inactive)	0 (inactive)	1 (active)	1 (active)	1 (active)	0 (inactive)
CCCNCC(O)COc1ccccc1C(=O)CCc1ccccc1 (stereo not given) [propafenone]	9 µM	9 µM	9 µM	9 µM	3 µM	1 (active)	0 (inactive)	1 (active)	1 (active)	1 (active)	1 (active)	0 (inactive)	0 (inactive)	0 (inactive)	1 (active)	1 (active)	1 (active)	1 (active)	1 (active)	0 (inactive)
COc1cc2c(cc1OCCCN1CCCC1)N=C(N)C21CCC1	9 µM	9 µM	9 µM	–	–	1 (active)	0 (inactive)	1 (active)	0 (inactive)	1 (active)	0 (inactive)	0 (inactive)	0 (inactive)	0 (inactive)	0 (inactive)	0 (inactive)	0 (inactive)	0 (inactive)	0 (inactive)	0 (inactive)
O=C1Cc2cc(CCN3CCN(c4nsc5ccccc45)CC3)c(Cl)cc2N1 [ziprasidone]	9 µM	9 µM	9 µM	3 µM	–	1 (active)	0 (inactive)	1 (active)	0 (inactive)	1 (active)	1 (active)	0 (inactive)	1 (active)	1 (active)	1 (active)	0 (inactive)	0 (inactive)	0 (inactive)	0 (inactive)	0 (inactive)
CCN(CCO)CCCC(C)Nc1ccnc2cc(Cl)ccc12 (stereo not given) [hydroxychloroquine]	9 µM	9 µM	9 µM	–	9 µM	1 (active)	0 (inactive)	1 (active)	0 (inactive)	1 (active)	0 (inactive)	0 (inactive)	1 (active)	0 (inactive)	1 (active)	1 (active)	1 (active)	1 (active)	0 (inactive)	1 (active)
